Screening data (PubChem)
Most compounds without a hit are left out; they make up all but 18% or so of the library.
TDP1 cell noCPT = qHTS for Inhibitors of human tyrosyl-DNA phosphodiesterase 1 (TDP1): qHTS in cells in absence of CPT. DT40 Tdp1-/- hTDP1 cells, no CPT, ATP luminescence, 48 h. Potency, µM (doses to about 46.2 µM), for the others: at the highest dose activity change, negative = growth inhibition, hits mostly inhibitors. actives 15% (n = 420,000). AID 686978, 2013; note: nearly all actives have a fitted effect of over 55% in size
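Camptothecin absent (DMSO only). Human TDP1-complemented DT40 knockout cells, 400 cells/well, 37 °C for minimum 48 hr; ATP measured via CellTiter-Glo, 30 min dark incubation, luminescence.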
GCN5L2 inh = blocks human GCN5L2 histone acetyltransferase | actives 0.21% (n = 390,000) | Potency, µM (top dose mostly 58.9 µM), for the others: top-dose activity change, negative = inhibition, actives largely listed as inhibitors | Q92830 | GCN5L2 HAT assay, ThioGlo1 CoA-SH fluorescence
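GCN5L2 (20 nM) in 50mM HEPES pH 7.5, 0.1mM EDTA, 0.01% Tween-20 preincubated 15 min with compounds at room temperature. Reaction started with H3(1-25) 75uM, acetyl-CoA 70uM, ThioGlo1 50uM; CoA-thiol fluorescence (Ex340/Em540) read at 0 and 20 min.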
TDP1 block = blocks human tyrosyl-DNA phosphodiesterase 1; Potency, µM (top dose mostly 130 µM), without a hit: at the highest dose activity change, negative = inhibition, most hits filed as inhibitors; AID 485290; recombinant TDP1, AlphaScreen DNA substrate cleavage; Q9NUW8; actives 0.28% (n = 350,000); note: nearly all actives have a fitted effect of over 40% in size
Target sequence (Q9NUW8 whole entry, looked up): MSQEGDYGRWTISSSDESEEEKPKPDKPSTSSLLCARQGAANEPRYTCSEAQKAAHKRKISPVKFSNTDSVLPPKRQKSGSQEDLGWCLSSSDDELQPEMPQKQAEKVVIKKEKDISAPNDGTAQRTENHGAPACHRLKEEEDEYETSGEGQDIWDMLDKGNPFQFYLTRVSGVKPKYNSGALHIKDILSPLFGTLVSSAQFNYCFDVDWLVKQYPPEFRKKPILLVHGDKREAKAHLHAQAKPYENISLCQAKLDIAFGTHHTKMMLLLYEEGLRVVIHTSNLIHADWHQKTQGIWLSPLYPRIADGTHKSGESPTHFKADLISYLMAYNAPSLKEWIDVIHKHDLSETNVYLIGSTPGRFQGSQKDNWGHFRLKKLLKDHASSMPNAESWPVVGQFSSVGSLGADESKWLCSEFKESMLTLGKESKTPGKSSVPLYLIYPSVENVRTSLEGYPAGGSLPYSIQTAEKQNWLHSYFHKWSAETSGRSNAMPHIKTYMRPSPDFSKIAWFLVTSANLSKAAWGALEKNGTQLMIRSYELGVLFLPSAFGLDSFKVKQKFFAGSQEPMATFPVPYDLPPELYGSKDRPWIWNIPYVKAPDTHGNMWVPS
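Signal: AlphaScreen proximity between streptavidin donor and anti-FITC acceptor beads on intact substrate. Reaction: Tdp1 1 nM, substrate 15 nM final, 5 min RT after 15 min compound preincubation.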
DT40 TDP1 CPT = growth inhibition of DT40 Tdp1-/-;hTDP1 cells with camptothecin (screen for TDP1 inhibitors); chicken DT40 Tdp1-/-;hTDP1 cells + 20 nM CPT, ATP luminescence, 48 h; Potency, µM (doses to about 46.2 µM), without a hit: at the top dose activity change, negative = growth inhibition, actives largely listed as inhibitors; AID 686979; actives 12% (n = 420,000); note: nearly all actives have a fitted effect of over 55% in size
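Cell growth measured by CellTiter-Glo luminescence after a minimum 48 h, 37 C compound exposure with 20 nM CPT in Tdp1-knockout DT40 cells stably expressing hTDP1, seeded 400/well; qHTS titration format.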
VDR inhibitor = blocks the human vitamin D receptor; P11473; VDR-SRC2-3 peptide fluorescence polarization, 2 h; Potency, µM, for inactives: max response, negative = inhibition, actives largely listed as inhibitors; actives 0.93% (n = 400,000); AID 504847
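Measured by FP: displacement of SRC2-3 coactivator peptide from VDR by library compounds, following a two-hour ambient incubation.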
PLK1 PBD block = PLK1 (human) polo-box domain binding inhibition. AID 720504. Potency, µM, for inactives: max response, negative = inhibition, most hits filed as inhibitors. Plk1 PBD binding of FITC phosphopeptide, fluorescence polarization. actives 2.8% (n = 360,000); note: series mostly up to about 57 µM; nearly all actives have a fitted effect of over 65% in size
* = called active by the depositor; ? = inconclusive; . = no result given; ! = not confirmed by another sample; [ ] = another dose, or the depositor's remark. Calls come from the whole dose curve; as a rule, active = well fitted curve in the direction sought with a large enough effect; inconclusive = small, poorly fitted or top-dose-only effect, or another doubt; inactive = no such curve, though single readings can be large; an effect the other way counts as inactive or inconclusive. % is set by controls: 0 for no effect and ±100 for the full control effect; potency is the fitted concentration of half-maximal effect.

SMILES | TDP1 cell noCPT | GCN5L2 inh | TDP1 block | DT40 TDP1 CPT | VDR inhibitor | PLK1 PBD block
CC(C)c1ccc(NC(=O)Cn2cc(S(=O)(=O)Cc3cccc(Cl)c3)c3ccccc32)cc1 | ? | -8% | 5% | ? | -4% | .
N#C/C(=C/c1ccc(Cl)cc1)c1nc(-c2ccc(Br)cc2)cs1 | -21% | -11% | 4%[12.3 µM] | 2% | -11% | .
COc1ccc(OCC(=O)N(C)CC2COc3ccccc3O2)cc1 (stereo not given) | ? | -3% | 0% | 18µM* | -10% | -18%
COc1ccc2c(CN3CCN(Cc4ccccc4)CC3)cc(=O)oc2c1 | 23µM* | . | . | ? | . | -6%
COc1ccc(CN2C(=O)c3ccccc3C2c2nnnn2-c2c(C)cccc2C)cc1OC (stereo not given) | ? | . | . | ? | . | -13%
CCOCCCNC(=S)N1CCN(Cc2ccc3c(c2)OCO3)CC1 | -26% | 25% | 3% | -14% | -11% | -8%
O=Cc1ccc(/C=C2/C=Cc3ccccc32)cc1 | -18% | . | . | ? | . | .
COc1ccc(-c2cn3nc(SCC(=O)Nc4cc(C)cc(C)c4)ccc3n2)cc1 | 21µM* | -7% | 0% | ? | -3% | .
C/C(=C1/C=Nc2ccccc21)c1ccc(N(C)C)cc1 | 10µM* | . | . | 7.9µM* | . | .
CCOC(=O)c1ccccc1NC(=O)Cn1c(=O)n(CCCC(=O)NCc2ccc3c(c2)OCO3)c(=O)c2ccccc21 | -23% | -5% | -2% | -20% | -5% | .
CCC1CCc2sc(C(=O)NCC(c3ccc(OC)cc3)N3CCCC3)cc2C1 (stereo not given) | 23µM* | -2% | 6% | ? | ? | -6%
CCOc1ccc(-n2c(SCC(=O)N3CCc4ccccc43)nnc2-c2c[nH]c3ccccc23)cc1 | ? | -9% | 3% | ? | 1% | -9%
COc1cc2c(NC3CCN(C)CC3)nc(N3CCCN(C)CC3)nc2cc1OCCN(C)C | 11µM* | . | . | 11µM* | . | .
CNC[C@H](CC1CCCCC1)NC[C@H](CO)NCC1(c2ccccc2)CC1 | 21µM* | -8% | . | ? | -12% | -1%
CC(C)(C)NC(=O)COC(=O)c1ccc(Cl)c(S(N)(=O)=O)c1 | 0% | 0% | -3% | 6% | -2% | -1%
CCCCCCCCCCCCN1[C@@H](CC(C)=O)c2cc(C(F)(F)F)ccc2S1(=O)=O | ? | . | . | ? | -1% | 8%
Nc1nc(Sc2c([N+](=O)[O-])cc(C(F)(F)F)cc2[N+](=O)[O-])n[nH]1 | 21µM* | ? | 0% | 7.3µM* | 32µM* | 2.4µM*
Cn1c2ccccc2c2c(C(=O)N3CCN(c4ccccc4)CC3)cn(C3CCCC3)c(=O)c21 | 8.2µM* | -10% | -4% | 26µM* | 1% | -9%
COc1ccc(-c2nn(-c3ccccc3)cc2/C=C/C(=O)N2CCOCC2)cc1OC | ? | -5% | 4% | ? | 16% | 2%
C/C(=N\N=C(N)N)c1cccc(Cl)c1 | 8.2µM* | -3% | -7% | 16µM* | -11% | -8%
COc1ccccc1C(=O)NC(=O)Nc1ccc(-c2cc(C(F)(F)F)nn2-c2ccccc2)cc1 | 4.6µM* | -6% | 5% | 5.8µM* | 3% | .
O=C(CN1C(=O)c2ccccc2C1=O)N1CCN(c2ccccc2)CC1 | -22% | 3% | 5% | 11% | -7% | 2%
CCCCN(C)C(=O)Cn1c(SCC(=O)Nc2ccc(C)c(C)c2)nc2ccccc21 | 13µM* | -5% | -4% | ? | -12% | .
Cc1nc2c(ccc3nc(NC(=O)C(c4ccccc4)c4ccccc4)sc32)s1 | 7.3µM* | -12% | 5% | 7.3µM* | 12% | -4%
Cc1ccc(NC(=O)N2CCc3c(sc4c3CCCC4)C2c2ccccc2)cc1F (stereo not given) | 15µM* | -4% | -4% | ? | -6% | .
SMILES | TDP1 cell noCPT | GCN5L2 inh | TDP1 block | DT40 TDP1 CPT | VDR inhibitor | PLK1 PBD block
COc1ccc(C(=O)NC(=S)N2CCN(c3ccccc3O)CC2)cc1 | ? | -1% | 3% | ? | -28% | -19%
Brc1ccc(-c2cc3c(N4CCN(c5ccccc5)CC4)nccn3n2)cc1 | -6% | -1% | 5% | -6% | 1% | .
Oc1c(Br)cc(/C=N/n2c(-c3ccccc3)n[nH]c2=S)cc1Br | ? | ? | 25µM* | -3% | ? | ?
CCOC(=O)c1cc(C#N)c(Nc2ccc(C)cc2)nc1C(F)(F)F | ? | -5% | 4% | -27% | 0% | 0%
c1ccc(CNc2ncnc3sccc23)cc1 | 7.3µM* | -3% | 1% | 8.2µM* | 1% | -2%
Cc1ccc2c(CC(=O)N3CCN(c4cccc(Cl)c4)CC3)coc2c1 | ? | -10% | 5% | ? | 19% | .
COCCC1CCCCN1C(=O)c1cccc(OC2CCN(S(C)(=O)=O)CC2)c1 (stereo not given) | 2% | 2% | 1% | 0% | 5% | 3%
Cc1ccc([C@@H]2C[C@H]3[C@@H](CN2S(=O)(=O)c2ccc(C)cc2)C(=O)C[C@@H](c2ccc(C)cc2)N3S(=O)(=O)c2ccc(Cl)cc2)cc1 | -18% | . | . | -6% | . | -13%
CC1CCc2cc(F)ccc2N1S(=O)(=O)c1ccc(Cl)nc1 (stereo not given) | ? | -4% | -3% | 15µM* | -23% | 3%
N#Cc1c(N)n(Cc2ccccc2)c(=O)c2cc([N+](=O)[O-])ccc12 | 18µM* | -7% | . | 16µM* | -22% | -12%
CC(C)=C1CCC(C)CC1=O (stereo not given) | . | . | 4% | . | . | .
Cc1ccc(S(=O)(=O)c2nnn3c2nc(NCc2ccccc2Cl)c2sccc23)cc1 | ? | -7% | -5% | ? | 17% | .
CNC(=O)c1c(NC(=O)CS(=O)(=O)c2ccc(Cl)cc2)sc(C)c1C | ? | -18% | 7% | 9.2µM* | -16% | -12%
O=C(OCC#Cc1c(COC(=O)c2ccccc2)nnn1Cc1ccccc1)c1ccccc1 | ? | -11% | -1% | 18µM* | -10% | -21%
Cc1ccccc1NC(=O)CCn1nc(-c2ccccc2)c2ccccc2c1=O | ? | -4% | 5% | ? | -1% | .
CC(=O)Nc1ccccc1N(CC(O)Cn1c2ccccc2c2ccccc21)S(=O)(=O)c1ccc(C)cc1 (stereo not given) | 18µM* | -11% | 3% | ? | -7% | -2%
CCOC(=O)C[C@H]1c2ccc(C(F)(F)F)cc2S(=O)(=O)N1C(C)(C)C | ? | . | . | 11µM*! | 9% | -7%
CCN(CC)C(=O)c1cccc(-c2csc(C(O)c3ccc(OC)cc3)n2)c1 (stereo not given) | 18µM* | . | . | 16µM* | . | 1%
Cc1ccc(CNC(=O)c2cc3c(s2)-c2ccc(Cl)cc2SC3)cc1 | -26% | -5% | -5% | ? | 2% | .
O=C(Nc1ccc(F)c(Cl)c1)N1CCN2CCCCC2C1 (stereo not given) | 0% | -8% | 6% | 5% | -3% | .
